{"source": "PubChem BioAssay", "key": {"[1]": {"assay": "inhibitors of Cryptococcus chitosan production, flow cytometry, Cibacron Brilliant Red staining (AID 1347148; call rule not given here;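 note: compound exposure lasted three days at 37 degrees C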)", "details": "Cryptococcus neoformans chitosan, stronger effect = lower value; at 99.1 µM unless noted"}, "[2]": {"assay": "HDN33 neuroblastoma growth inhibition, cell-based, chromothripsis tumors, cisplatin or BGB combos (AID 1671450);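 note: cells exposed to compound for four days; 0% = vehicle DMSO and 100% = cell killing by high DMSO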", "details": "HDN33 neuroblastoma cells, stronger effect = higher value"}, "[3]": {"assay": "LFS_MB_1R medulloblastoma cell growth inhibition, synergistic combos for chromothripsis tumors, cisplatin or BGB combos (AID 1671452);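 note: cells exposed for 96 hours before readout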", "details": "LFS_MB_1R medulloblastoma cells, stronger effect = higher value"}, "[4]": {"assay": "HTB85 osteosarcoma cell growth inhibition, synergistic combos for chromothripsis tumors, BGB or cisplatin IC20 combos (AID 1671453);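 note: cells exposed for 96 hours before readout; 0% = vehicle DMSO and 100% = high DMSO killing control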", "details": "HTB85 osteosarcoma cells, drug combinations, stronger effect = higher value"}, "[5]": {"assay": "CRL2098 osteosarcoma cell growth inhibition, synergistic combos for chromothripsis tumors, BGB or cisplatin IC20 combos (AID 1671454);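 note: cells exposed for 96 h before readout; 0% = vehicle DMSO and 100% = killing by high DMSO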", "details": "CRL2098 osteosarcoma cells, drug combinations, stronger effect = higher value"}, "[6]": {"assay": "HD-MB03 medulloblastoma cell growth inhibition, synergistic combos for chromothripsis tumors, BGB or cisplatin IC20 combos (AID 1671455; in the data active = inhibition above about 83%;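 note: 0% = vehicle DMSO and 100% = high DMSO as cytotoxic control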)", "details": "HD-MB03 medulloblastoma cells, stronger effect = higher value"}, "[7]": {"assay": "UWB1.289 ovarian carcinoma cell growth inhibition, synergistic combos for chromothripsis tumors, BGB or cisplatin combos (AID 1671456);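 note: cells exposed to compound for four days; 0% = vehicle DMSO and 100% = killing by high DMSO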", "details": "UWB1.289 ovarian carcinoma cells, stronger effect = higher value"}, "[8]": {"assay": "LFS_MB_2R medulloblastoma cell growth inhibition, synergistic combos for chromothripsis tumors, cisplatin combos (AID 1671457);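 note: cells exposed to compound for four days before readout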", "details": "LFS_MB_2R medulloblastoma cells, stronger effect = higher value"}, "[9]": {"assay": "MDA-MB-436 breast carcinoma cell growth inhibition, synergistic combos for chromothripsis tumors, BGB or cisplatin combos (AID 1671458; call rule not given here;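 note: cells exposed for 96 hours; 0% = vehicle DMSO and 100% = killing by high DMSO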)", "details": "MDA-MB-436 breast carcinoma growth inhibition, drug combinations, stronger effect = higher value"}, "[10]": {"assay": "UWB1.289_BRCA1 ovarian cancer growth, cell-based, BGB or cisplatin combinations (AID 1671459)", "details": "UWB1.289 BRCA1 ovarian carcinoma, drug combinations, stronger effect = higher value"}, "[11]": {"assay": "human astrocyte viability loss, single and combined drugs, cytotoxicity control for chromothriptic childhood tumor combination screen, cell-based, BGB or cisplatin IC20 combos (AID 1671460);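 note: cells exposed to compounds for 96 hours before viability readout; 0% = vehicle and 100% = killing control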", "details": "Human astrocytes, drug combinations, stronger effect = higher value"}, "[12]": {"assay": "growth inhibition of BT084 medulloblastoma cells, cell-based, ICGC_MB145, cisplatin and BGB IC40 combos (AID 1671461);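 note: cells exposed to drugs for 96 hours; 0% = vehicle DMSO and 100% = high DMSO full killing control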", "details": "drug combinations, stronger effect = higher value"}, "[13]": {"assay": "growth inhibition of RCMB18 medulloblastoma cells, cell-based, cisplatin and BGB IC40 combos (AID 1671462);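 note: cells exposed to compound for four days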", "details": "stronger effect = higher value"}, "[14]": {"assay": "growth inhibition of CRL1545 osteosarcoma cells, cell-based, cisplatin and BGB IC20 combos (AID 1671464);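 note: cells exposed to compound for 96 hours before readout; 0% = vehicle DMSO and 100% = high DMSO killing control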", "details": "stronger effect = higher value"}, "[15]": {"details": "measured here: with BGB IC20 combination, at 0.5 µM"}, "[16]": {"details": "measured here: with cisplatin IC20 combination, at 0.5 µM"}, "[17]": {"details": "measured here: combination with cisplatin, at 0.5 µM"}, "[18]": {"details": "measured here: combination with cisplatin, at 5 µM"}}, "note": "Values joined by “and” are separate entries in the source; they are usually repeats but may differ in a detail not shown here. Equal values may be shown once. Active and inactive are the calls of the source. Cut-off read from the data, not from the text of the source, unless noted: active = inhibition above about 80%; inactive = the rest."}
{"compound": "CCCCNC(=O)NS(=O)(=O)c1ccc(C)cc1", "values": [{"measurement": "fold fluorescence", "setting": "[1]", "result": "3.24 [at 184.9 µM] (inactive)"}]}
{"compound": "Cn1c(=O)c2[nH]cnc2n(C)c1=O", "values": [{"measurement": "inhibition", "setting": "[2]; BGB combo, at 5 µM", "result": "-6.91% and -17% and -18.3%"}, {"measurement": "inhibition", "setting": "[2]; at 0.5 µM", "result": "1.38% (inactive) and 2.18% (inactive) and -18.5% (inactive)"}, {"measurement": "inhibition", "setting": "[2]; cisplatin combo, at 5 µM", "result": "14.2% and 15.4% and -46.9%"}, {"measurement": "inhibition", "setting": "[2]; [15]", "result": "4.11% and 8.06% and -21.1%"}, {"measurement": "inhibition", "setting": "[2]; [16]", "result": "9.64% and 13.8% and 3.17%"}, {"measurement": "inhibition", "setting": "[2]; single agent, at 5 µM", "result": "-10.4% and -21.4% and -26.1%"}, {"measurement": "inhibition", "setting": "[3]; at 0.5 µM", "result": "-21.9% (inactive) and -0.42% (inactive) and -31.4% (inactive)"}, {"measurement": "inhibition", "setting": "[3]; measured here: combination with BGB IC40, at 0.05 µM", "result": "-26.4% and 1.86% and -7.92%"}, {"measurement": "inhibition", "setting": "[3]; [17]", "result": "-14.9% and -0.619% and -31.4%"}, {"measurement": "inhibition", "setting": "[3]; [18]", "result": "8.09% and -20.9% and -28.9%"}, {"measurement": "inhibition", "setting": "[4]; at 0.5 µM", "result": "4.06% (inactive) and -19.4% (inactive) and 3.27% (inactive)"}, {"measurement": "inhibition", "setting": "[4]; measured here: with BGB IC20, at 0.5 µM", "result": "-3.78% and -35% and -47%"}, {"measurement": "inhibition", "setting": "[4]; measured here: with BGB IC20, at 5 µM", "result": "-9.64% and -9.51% and -34.2%"}, {"measurement": "inhibition", "setting": "[4]; measured here: with cisplatin IC20, at 0.5 µM", "result": "-5.37% and -29.8% and 44.7%"}, {"measurement": "inhibition", "setting": "[4]; measured here: with cisplatin IC20, at 5 µM", "result": "-42.2% and 14.2% and 0.95%"}, {"measurement": "inhibition", "setting": "[4]; single agent, at 5 µM", "result": "4.95% and 14.1% and 12.1%"}, {"measurement": "inhibition", "setting": "[5]; at 0.5 µM", "result": "-26.5% (inactive) and -30.1% (inactive) and -56.1% (inactive)"}, {"measurement": "inhibition", "setting": "[5]; measured here: combination with BGB at IC20, at 0.5 µM", "result": "-30.2% and -27.7% and -48.2%"}, {"measurement": "inhibition", "setting": "[5]; measured here: combination with cisplatin at IC20, at 0.5 µM", "result": "-14.9% and -28.7% and -88%"}, {"measurement": "inhibition", "setting": "[6]; at 0.5 µM", "result": "-13.1% (inactive) and -5.07% (inactive) and -0.46% (inactive)"}, {"measurement": "inhibition", "setting": "[6]; measured here: combo with BGB at IC20, at 0.5 µM", "result": "-12% and -8.62% and 8.13%"}, {"measurement": "inhibition", "setting": "[6]; measured here: combo with cisplatin at IC20, at 0.5 µM", "result": "-20.1% and -3.43% and -7.86%"}, {"measurement": "inhibition", "setting": "[7]; at 0.5 µM", "result": "4.45% (inactive) and -2.98% (inactive) and 2.06% (inactive)"}, {"measurement": "inhibition", "setting": "[7]; measured here: inhibition with BGB combination, at 0.05 µM", "result": "-14.7% and -27.6% and -12%"}, {"measurement": "inhibition", "setting": "[7]; measured here: inhibition with cisplatin combination, at 0.05 µM", "result": "-7.61% and -9.15% and -16.4%"}, {"measurement": "inhibition", "setting": "[8]; at 0.5 µM", "result": "-18.7% (inactive) and -17.5% (inactive) and -20.5% (inactive)"}, {"measurement": "inhibition", "setting": "[8]; [17]", "result": "-25.2% and -14.1% and -19.4%"}, {"measurement": "inhibition", "setting": "[8]; [18]", "result": "-67.2% and -2.43% and -20.9%"}, {"measurement": "inhibition", "setting": "[9]; at 0.5 µM", "result": "-17.5% (inactive) and -19.5% (inactive) and -13.6% (inactive)"}, {"measurement": "inhibition", "setting": "[9]; measured here: BGB combination, at 0.5 µM", "result": "-12% and -14.3% and -17.1%"}, {"measurement": "inhibition", "setting": "[9]; measured here: BGB combination, at 5 µM", "result": "-13.2% and -18.8% and -9.87%"}, {"measurement": "inhibition", "setting": "[9]; measured here: cisplatin combination, at 0.5 µM", "result": "-40.2% and -33.9% and -18.2%"}, {"measurement": "inhibition", "setting": "[9]; measured here: cisplatin combination, at 5 µM", "result": "-36.3% and -17.6% and -0.817%"}, {"measurement": "inhibition", "setting": "[10]; BGB combination, concentration series, at 5 µM", "result": "-19.8% and 16.6% and -0.184%"}, {"measurement": "inhibition", "setting": "[10]; at 0.5 µM", "result": "-1.02% (inactive) and -1.86% (inactive) and -8.23% (inactive)"}, {"measurement": "inhibition", "setting": "[10]; cisplatin combination, concentration series, at 5 µM", "result": "10.1% and 4.75% and 18.9%"}, {"measurement": "inhibition", "setting": "[11]; at 0.5 µM", "result": "0.61% (inactive) and -3.23% (inactive) and 6.04% (inactive)"}, {"measurement": "inhibition", "setting": "[11]; measured here: combo with BGB IC20, at 0.5 µM", "result": "-5.91% and -4.46% and 10.7%"}, {"measurement": "inhibition", "setting": "[11]; measured here: combo with cisplatin IC20, at 0.5 µM", "result": "-10.6% and -12% and 4.82%"}, {"measurement": "inhibition", "setting": "[12]; at 0.5 µM", "result": "-52.1% (inactive) and -29.3% (inactive) and -9.65% (inactive)"}, {"measurement": "inhibition", "setting": "[12]; cisplatin combination, at 0.5 µM", "result": "-24.1% and -32.5% and -4.44%"}, {"measurement": "inhibition", "setting": "[12]; cisplatin combination, at 5 µM", "result": "-14.9% and -47.9% and -47.4%"}, {"measurement": "inhibition", "setting": "[12]; measured here: BGB IC40 combination 0.05 uM, at 0.05 µM", "result": "-3.16% and -19.9% and 10.3%"}, {"measurement": "inhibition", "setting": "[12]; single agent, at 5 µM", "result": "-10.6% and -25.6% and -15.2%"}, {"measurement": "inhibition", "setting": "[13]; at 0.5 µM", "result": "-12.3% (inactive) and -7.91% (inactive) and -23.8% (inactive)"}, {"measurement": "inhibition", "setting": "[13]; cisplatin combo, at 5 µM", "result": "-18.4% and 16.4% and 3.76%"}, {"measurement": "inhibition", "setting": "[13]; measured here: BGB IC40 combination, at 0.05 µM", "result": "-15.1% and -0.46% and -14.9%"}, {"measurement": "inhibition", "setting": "[13]; [17]", "result": "5.37% and -0.222% and -34.5%"}, {"measurement": "inhibition", "setting": "[13]; single agent, at 5 µM", "result": "-20% and -29.1% and -26.4%"}, {"measurement": "inhibition", "setting": "[14]; at 0.5 µM", "result": "2.86% (inactive) and -13.9% (inactive) and -23% (inactive)"}, {"measurement": "inhibition", "setting": "[14]; [15]", "result": "6.54% and -1.14% and 25.3%"}, {"measurement": "inhibition", "setting": "[14]; [16]", "result": "-1.22% and -20.4% and -47.1%"}, {"measurement": "inhibition", "setting": "[14]; single agent, at 0.05 µM", "result": "6.84% and 45.8% and 6.98%"}, {"measurement": "inhibition", "setting": "[14]; single agent, at 5 µM", "result": "18.7% and 15.6% and -12.3%"}]}
{"compound": "NC(N)=NC(=O)c1nc(Cl)c(N)nc1N", "values": [{"measurement": "fold fluorescence", "setting": "[1]", "result": "7.16 [at 217.7 µM] (inactive)"}]}
